# Data published in PubChem BioAssay (NCATS).
# Inconclusive results are not listed. The source made the active and inactive calls. Unless noted, calls follow the shape of the dose curve; as a rule, active = well fitted curve in the direction sought with a large enough effect; inconclusive = small, poorly fitted or top-dose-only effect, or another doubt; inactive = no such curve, though single readings can be large; an effect the other way counts as inactive or inconclusive.
# Tests used:
# [1] = biological target: Lysosomal acid glucosylceramidase (Homo sapiens) (UniProt P04062); assay: Glucocerebrosidase-p2 (AID 348; in the data active = potency below about 10 µM; also: potency is read from the fitted curve at half-maximal effect); conditions: purified GBA, blue fluorogenic substrate, 40 min
# Procedure, shortened: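 Compounds titrated from 0.6 nM upwards against 0.2 nM enzyme in pH 5.9 citric acid/KH2PO4, taurocholate, tween-20; blue fluorogenic substrate 80 uM, 40 min room temperature, stopped and read Ex 365/Em 440 for AC50.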
# [2] = AP1 Signaling Pathway (AID 357; active = well fitted curve in either direction with a large enough effect, not every such curve was filed as active;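 also: ME-180 reporter cells stimulated with EGF at its EC50 level; % is scaled to controls: 0 for no effect and ±100 for the full control effect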); conditions: ME-180 AP-1-bla reporter, EGF-induced, beta-lactamase ratio, 5 h; at 7.69 µM (top of the series) unless noted
# Procedure, shortened: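 Modulation of EGF-driven AP-1 transcription was assessed with a beta-lactamase reporter in ME-180 cells. Compound and EC50 EGF were co-incubated 5 hours at 37 °C before 2.5-hour CCF4 loading at room temperature and dual-emission reading.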
# [3] = biological target: Cytochrome P450 1A2 (Homo sapiens) (UniProt P05177); assay: p450-cyp1a2 (AID 410; calls by dose curve; also: potency is read from the fitted curve at half-maximal effect;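 as to activity change, negative = inhibition: -100% = full effect of reference inhibitor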); conditions: recombinant CYP1A2, luciferin-ME demethylation, luminescence; series mostly up to 57 µM
# Procedure, shortened: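 20nM CYP1A2 with 100uM Luciferin-ME (at Km) in 100mM KPO4; compound preincubated 10 min, NADPH regeneration added, 60 min at room temperature. Luciferin quantified by luminescence after detection reagent; normalized to 57 uM furafylline.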
# [4] = NFAT Signaling Pathway (AID 444; active = well fitted curve in either direction with a large enough effect, not every such curve was filed as active;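 also: carbachol stimulus at about its EC50 of 1 µM final; % is scaled to controls: 0 for no effect and ±100 for the full control effect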); conditions: Jurkat NFAT-bla M1, carbachol, beta-lactamase ratio, 5 h; at 7.69 µM (top of the series) unless noted
# Procedure, shortened: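 Jurkat cells carrying an NFAT-driven β-lactamase reporter and co-transfected muscarinic M1 receptor were treated with compound plus carbachol (1 uM final, an EC50 level) for 5 h at 37 °C. CCF4 loading followed for 1 h at RT; 460/530 nm ratio gave %activity.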
# [5] = Stat Signaling Pathway (AID 446; active = well fitted curve in either direction with a large enough effect, not every such curve was filed as active;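 also: ME-180 cervical cancer cells given 40 pM IL-6 alongside compound; SIE-controlled beta-lactamase reporter measured as 460/530 nm FRET emission ratio; % is scaled to controls: 0 for no effect and ±100 for the full control effect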); conditions: ME-180 SIE beta-lactamase reporter, IL-6 stimulated, 5 h; at 7.69 µM (top of the series) unless noted
# Procedure, shortened: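 Reporter line: ME-180 cervical carcinoma, SIE-beta-lactamase. Treatment: compound with 40 pM IL-6, 5 hrs, 37 C, in low-serum OPTI-MEM with 10 mM HEPES pH 7.3. Detection: 460/530 nm fluorescence.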
# [6] = biological target: Glucocorticoid receptor (Homo sapiens) (UniProt P04150); assay: GR-GFP Redistribution (AID 450;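 active = compounds whose dose series gives a full or clear partial fitted curve of increased nuclear translocation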; also: potency is read from the fitted curve at half-maximal effect); conditions: U2OS GR-GFP nuclear translocation, laser cytometry, 2 h
# [7] = biological target: Glucocorticoid receptor (Homo sapiens) (UniProt P04150); assay: GR-EFC Redistribution (AID 451; calls by dose curve; also: potency is read from the fitted curve at half-maximal effect); conditions: CHO-K1 GR-EFC translocation, beta-gal luminescence, 2 h
# Procedure, shortened: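 CHO-K1 cells stably expressing nuclear-localized β-gal enzyme acceptor and GR fused C-terminally to the enzyme donor fragment; ligand-driven nuclear translocation restores β-gal by complementation. Compounds titrated up to 46 uM final, 2 h at 37 °C; luminescence read.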
# [8] = biological target: Mitogen-activated protein kinase 10 (Mus musculus) (UniProt Q61831); assay: JNK3 AlphaScreen Assay (AID 530; active = well fitted curve in either direction with a large enough effect, not every such curve was filed as active;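 also: kinase came from lysate of stimulated human HepG2 cells; signal reports phosphorylation of biotinylated GST-cJun 1-79 at Ser73 with 10 µM ATP; % is scaled to controls: 0 for no effect and ±100 for the full control effect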); conditions: JNK3 lysate, c-Jun phosphorylation; series mostly up to 57.1 µM
# Procedure, shortened: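 Inhibitors reduce antibody binding to phosphorylated biotin-cJun, lowering AlphaScreen luminescence. Lysates from HepG2 cells pre-activated by IL-1beta plus TNF-alpha supplied JNK3; compounds were titrated.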
# [9] = biological target: 3',5'-cyclic-AMP phosphodiesterase 4B (Homo sapiens) (UniProt Q07343); assay: qHTS Assay for Inhibitors of PDE-IV (AID 607; active = well fitted activation curve with a large enough effect in the main read-out, with a control signal flat, not every such curve was filed as active; also: % of control where 0% means no effect); conditions: HEK293 ACTOne CNG channel cells, membrane potential fluorescence; series mostly up to 22.9 µM
# Procedure, shortened: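 Cell-based read-out of cAMP via a modified cyclic nucleotide-gated channel and membrane potential dye (535/590 nm) in HEK293 cells expressing PDE4 endogenously. Compounds tested up to 22.9 uM final; 100 uM RO 20-1724 reference.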
# [10] = biological target: Cytochrome P450 2C9 (Homo sapiens) (UniProt P11712); assay: qHTS Assay for Inhibitors and Substrates of Cytochrome P450 2C9 (AID 883); conditions: recombinant CYP2C9, luciferin-H luminescence, 60 min; series mostly up to 57.1 µM; also: % is scaled to controls: 0 for no effect and ±100 for the full control effect; nearly all actives have a fitted effect of over 60% in size
# Procedure, shortened: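 Human CYP2C9 (10nM) hydroxylated Luciferin-H (100uM, at its KM) to luciferin in 25mM KPO4. Compound was preincubated 10 min at 37C, then NADPH regeneration started a 60 min reaction at 37C. Luminescence was read after detection reagent, normalized to 57uM sulphaphenazole.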
# [11] = Confirmation and Secondary Assay for Modulators of Hemoglobin Beta Chain Splicing at IVS2 654 locus (AID 910); conditions: HeLa EGFP-654 splicing reporter, GFP fluorescence, 48 h; series mostly up to 38.3 µM;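 also: per-well total GFP intensity by laser scanning cytometry after 2-day treatment; % of control where 0% means no effect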
# Procedure, shortened: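 HeLa cells stably carrying EGFP interrupted by mutant beta-globin IVS2-654 intron (CMV-driven) were treated with compound for 2 days at 37C; corrected splicing was scored as total peak GFP intensity per well (488 nm excitation, 500-520 nm emission).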
# [12] = Confirmation and Secondary Assay for Modulators of Hemoglobin Beta Chain Splicing at IVS2 705 locus (AID 930); conditions: HeLa EGFP-705 splicing reporter, GFP fluorescence, 48 h; series mostly up to 38.3 µM;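 also: HeLa cells stably expressing the EGFP-705 splicing reporter; GFP fluorescence per well restored by corrected splicing of the IVS2-705 intron in EGFP; % of control where 0% means no effect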
# Procedure, shortened: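 Fluorescence gain (488 nm laser, 500-520 nm PMT) reflects restored correct splicing of a mutant IVS2-705 intron inside EGFP in stably transfected HeLa cells after 2-day compound treatment.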
# [13] = qHTS Assay for Lipid Storage Modulators (AID 1519; calls by dose curve); conditions: Drosophila S3 cells, BODIPY lipid droplet/cell ratio, laser cytometry, cells loaded with oleic acid; for activity change, negative = inhibition: at 57.5 µM (top of the series)
# Procedure, shortened: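 Cells seeded at 5,000 per well were treated with compounds over a concentration series and loaded with oleic acid (400 uM, as added). Lipid droplet fluorescence (488 nm excitation, 500-530 nm channel) was read by laser-scanning cytometry and normalized to 20 uM Triacsin C.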
# [14] = biological target: Ubiquitin carboxyl-terminal hydrolase 1 (Homo sapiens) (UniProt O94782); assay: Inhibitors of USP1/UAF1: Pilot qHTS (AID 504865); conditions: purified USP1/UAF1, Ub-rhodamine cleavage fluorescence; series mostly up to 54.9 µM;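 also: rhodamine fluorescence freed from ubiquitin-rhodamine substrate followed over time; top concentration of the series differs between compounds; % is scaled to controls: 0 for no effect and ±100 for the full control effect; nearly all actives have a fitted effect of over 35% in size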
# Procedure, shortened: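 USP1/UAF1 complex at 1 nM preincubated 15 min at room temperature with compound, then Ub-Rho substrate added at 150 nM final. Fluorescence (480/540 nm) read kinetically in 50 mM HEPES pH 7.8, 0.5 mM EDTA, 1 mM TCEP, 0.1 mg/ml BSA, 0.01% Tween-20.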
# [15] = Primary qHTS for small molecule stabilizers of the endoplasmic reticulum resident proteome: Secreted ER Calcium Modulated Protein (SERCaMP) assay (AID 1508630); conditions: SH-SY5Y GLuc-SERCaMP (Gaussia luciferase released on ER calcium loss) secretion, thapsigargin, luminescence; series mostly up to 38.4 µM; also: % is scaled to controls: 0 for no effect and ±100 for the full control effect
# Procedure, shortened: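 GLuc-SERCaMP-expressing SH-SY5Y cells, pretreated 16 h with compound, are challenged with thapsigargin to empty ER calcium stores; after 4 h, coelenterazine is added directly to the medium and luminescence is imaged.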
# [16] = biological target: Cytochrome P450 3A4 (Homo sapiens) (UniProt P08684); assay: qHTS Assay for Inhibitors and Substrates of Cytochrome P450 3A4 (AID 884); conditions: recombinant CYP3A4, Luciferin-PPXE luminescence; series mostly up to 57.1 µM; also: nearly all actives have a fitted effect of over 50% in size; also: potency is read from the fitted curve at half-maximal effect
# Procedure, shortened: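 20 nM human CYP3A4 with 25 uM Luciferin-PPXE (at KM) in 200 mM KPO4, preincubated 10 min with compound; NADPH regeneration started a 60 min RT reaction. Luciferin detected by luminescence, normalized to 57 uM ketoconazole as full inhibition.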
# [17] = biological target: Cytochrome P450 3A4 (Homo sapiens) (UniProt P08684); assay: qHTS Assay for Activators of Cytochrome P450 3A4 (AID 885); conditions: recombinant CYP3A4, Luciferin-PPXE luminescence, 60 min; series mostly up to 57.1 µM; also: nearly all actives have a fitted effect of over 65% in size
# Procedure, shortened: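 Signal was normalized against complete inhibition by 57 uM ketoconazole. The reaction used 20nM CYP3A4 with 25uM Luciferin-PPXE, 10-min compound preincubation and a 60-min NADPH-supported step at RT.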
# [18] = biological target: Cytochrome P450 2C19 (Homo sapiens) (UniProt P33261); assay: qHTS Assay for Inhibitors and Substrates of Cytochrome P450 2C19 (AID 899); conditions: recombinant CYP2C19, luciferin-H EGE luminescence; series mostly up to 57.1 µM; also: potency is read from the fitted curve at half-maximal effect; nearly all actives have a fitted effect of over 60% in size
# Procedure, shortened: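 Human CYP2C19 (5nM) with Luciferin-H EGE at 10uM (its KM) in 50mM KPO4 was preincubated with compound for 10 min at 37C. NADPH regeneration started a 60 min 37C reaction. Luciferin was read by luminescence, normalized to 57uM ketoconazole.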
# [19] = biological target: Dual specificity protein kinase CLK4 (Homo sapiens) (UniProt Q9HAZ1); assay: qHTS Assay for Inhibitors of CDC-like Kinase 4 (ADP-FP Assay) (AID 1795); conditions: Transcreener ADP fluorescence polarization; series mostly up to 50 µM;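 also: recombinant human CLK4 phosphorylating RS repeat peptide at 1 µM ATP; % is scaled to controls: 0 for no effect and ±100 for the full control effect; nearly all actives have a fitted effect of over 60% in size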
# Procedure, shortened: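 Recombinant Clk4 (6.25 nM) phosphorylated 100 uM RS repeat peptide with 1 uM ATP in 25 mM Tris pH 7.5, 10 mM MgCl2, 0.5 mM EGTA, 2.5 mM DTT, 0.01% Triton X-100 for 1 h. ADP was detected by Transcreener ADP2 competitive fluorescence polarization after 30 min at room temperature.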
# [20] = measured here: cell count channel max response
# [21] = measured here: lipid channel max response
# Sequence of Glucocorticoid receptor (Homo sapiens) (P04150 whole entry, looked up, the tested form may be a part): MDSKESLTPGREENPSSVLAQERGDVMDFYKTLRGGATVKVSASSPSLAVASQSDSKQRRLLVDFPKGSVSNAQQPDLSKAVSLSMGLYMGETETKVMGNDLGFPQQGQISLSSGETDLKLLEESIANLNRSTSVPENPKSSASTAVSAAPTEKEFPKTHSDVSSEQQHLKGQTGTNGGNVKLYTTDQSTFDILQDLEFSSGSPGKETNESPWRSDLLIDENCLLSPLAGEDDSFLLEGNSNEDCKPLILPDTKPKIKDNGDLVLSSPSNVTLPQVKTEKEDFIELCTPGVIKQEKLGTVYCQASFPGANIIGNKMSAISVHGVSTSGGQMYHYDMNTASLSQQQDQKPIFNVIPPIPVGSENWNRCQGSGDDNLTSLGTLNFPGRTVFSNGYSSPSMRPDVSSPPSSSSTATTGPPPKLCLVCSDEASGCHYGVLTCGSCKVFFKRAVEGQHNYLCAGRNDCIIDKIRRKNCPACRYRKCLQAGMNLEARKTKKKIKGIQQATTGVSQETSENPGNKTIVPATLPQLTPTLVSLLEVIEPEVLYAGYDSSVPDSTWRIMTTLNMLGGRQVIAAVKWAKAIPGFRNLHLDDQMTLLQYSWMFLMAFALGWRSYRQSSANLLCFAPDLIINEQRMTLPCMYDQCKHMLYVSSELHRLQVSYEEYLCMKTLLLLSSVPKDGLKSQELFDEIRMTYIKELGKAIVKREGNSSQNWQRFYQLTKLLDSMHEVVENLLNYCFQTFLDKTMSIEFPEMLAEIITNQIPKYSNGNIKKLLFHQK
# Sequence of 3',5'-cyclic-AMP phosphodiesterase 4B (Homo sapiens) (Q07343 whole entry, looked up): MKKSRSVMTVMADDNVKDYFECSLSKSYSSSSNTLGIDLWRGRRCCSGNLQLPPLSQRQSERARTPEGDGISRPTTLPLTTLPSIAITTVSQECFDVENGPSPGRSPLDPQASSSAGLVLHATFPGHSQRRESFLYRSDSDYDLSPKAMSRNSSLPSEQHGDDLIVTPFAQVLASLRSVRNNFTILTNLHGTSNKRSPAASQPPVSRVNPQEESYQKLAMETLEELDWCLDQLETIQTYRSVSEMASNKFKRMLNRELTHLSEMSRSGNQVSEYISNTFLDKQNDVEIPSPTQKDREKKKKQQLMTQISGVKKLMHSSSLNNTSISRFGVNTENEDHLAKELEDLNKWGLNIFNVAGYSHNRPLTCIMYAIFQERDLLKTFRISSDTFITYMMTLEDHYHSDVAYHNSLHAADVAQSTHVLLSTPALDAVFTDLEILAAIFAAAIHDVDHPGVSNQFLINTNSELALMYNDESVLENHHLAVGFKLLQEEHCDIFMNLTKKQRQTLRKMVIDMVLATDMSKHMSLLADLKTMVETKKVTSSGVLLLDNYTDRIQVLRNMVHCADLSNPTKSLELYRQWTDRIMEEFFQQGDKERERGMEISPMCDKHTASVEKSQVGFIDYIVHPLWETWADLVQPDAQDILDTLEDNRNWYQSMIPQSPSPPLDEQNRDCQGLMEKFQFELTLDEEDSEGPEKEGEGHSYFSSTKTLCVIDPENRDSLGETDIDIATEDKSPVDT
# Sequence of Cytochrome P450 3A4 (Homo sapiens) (P08684 whole entry, looked up): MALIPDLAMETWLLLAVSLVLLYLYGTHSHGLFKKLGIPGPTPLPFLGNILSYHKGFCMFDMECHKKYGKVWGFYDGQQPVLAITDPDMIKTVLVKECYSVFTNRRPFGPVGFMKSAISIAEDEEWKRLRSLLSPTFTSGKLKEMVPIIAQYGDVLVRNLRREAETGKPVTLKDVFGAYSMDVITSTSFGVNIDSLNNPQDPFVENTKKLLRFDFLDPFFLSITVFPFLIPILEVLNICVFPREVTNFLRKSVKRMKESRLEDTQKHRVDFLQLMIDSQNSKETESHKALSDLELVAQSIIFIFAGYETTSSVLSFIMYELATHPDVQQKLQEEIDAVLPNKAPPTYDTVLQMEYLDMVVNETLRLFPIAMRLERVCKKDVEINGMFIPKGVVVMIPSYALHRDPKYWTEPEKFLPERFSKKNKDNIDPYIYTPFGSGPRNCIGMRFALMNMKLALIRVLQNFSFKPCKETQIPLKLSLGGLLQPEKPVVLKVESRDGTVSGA
# Sequence of Ubiquitin carboxyl-terminal hydrolase 1 (Homo sapiens) (O94782 whole entry, looked up): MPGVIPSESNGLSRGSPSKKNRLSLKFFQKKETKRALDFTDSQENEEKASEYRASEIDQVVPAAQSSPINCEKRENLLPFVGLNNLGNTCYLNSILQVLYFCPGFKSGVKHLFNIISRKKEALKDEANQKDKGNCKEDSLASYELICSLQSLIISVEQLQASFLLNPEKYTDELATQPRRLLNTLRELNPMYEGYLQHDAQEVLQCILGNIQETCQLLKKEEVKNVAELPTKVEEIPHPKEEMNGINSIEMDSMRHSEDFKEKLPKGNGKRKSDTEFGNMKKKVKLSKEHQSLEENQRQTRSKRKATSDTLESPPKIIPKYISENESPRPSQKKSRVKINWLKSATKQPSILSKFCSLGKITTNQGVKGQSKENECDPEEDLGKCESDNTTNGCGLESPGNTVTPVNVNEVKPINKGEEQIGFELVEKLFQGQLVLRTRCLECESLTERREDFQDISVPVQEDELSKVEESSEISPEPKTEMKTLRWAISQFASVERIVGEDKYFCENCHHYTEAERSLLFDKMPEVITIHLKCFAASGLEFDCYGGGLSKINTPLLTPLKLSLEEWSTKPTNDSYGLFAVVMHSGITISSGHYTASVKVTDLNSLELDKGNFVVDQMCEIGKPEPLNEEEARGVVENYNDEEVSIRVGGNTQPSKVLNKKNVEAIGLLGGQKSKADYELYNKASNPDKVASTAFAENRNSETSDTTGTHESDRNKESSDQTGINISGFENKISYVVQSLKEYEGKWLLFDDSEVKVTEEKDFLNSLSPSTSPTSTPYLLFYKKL
# Sequence of Lysosomal acid glucosylceramidase (Homo sapiens) (P04062 whole entry, looked up): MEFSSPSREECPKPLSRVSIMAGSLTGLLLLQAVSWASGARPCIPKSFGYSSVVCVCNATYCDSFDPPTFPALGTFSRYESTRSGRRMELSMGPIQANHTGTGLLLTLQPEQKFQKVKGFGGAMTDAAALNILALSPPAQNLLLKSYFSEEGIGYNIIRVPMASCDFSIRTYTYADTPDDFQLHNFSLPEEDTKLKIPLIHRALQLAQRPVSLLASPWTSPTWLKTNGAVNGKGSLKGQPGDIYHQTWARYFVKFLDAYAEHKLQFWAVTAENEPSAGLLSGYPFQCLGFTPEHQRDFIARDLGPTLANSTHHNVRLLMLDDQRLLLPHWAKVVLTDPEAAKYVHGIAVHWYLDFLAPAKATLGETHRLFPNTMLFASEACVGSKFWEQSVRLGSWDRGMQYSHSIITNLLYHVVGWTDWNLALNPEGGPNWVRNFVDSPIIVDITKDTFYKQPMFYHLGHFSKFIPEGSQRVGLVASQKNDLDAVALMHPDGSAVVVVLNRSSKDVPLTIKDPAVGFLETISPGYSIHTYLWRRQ
# Sequence of Cytochrome P450 1A2 (Homo sapiens) (P05177 whole entry, looked up): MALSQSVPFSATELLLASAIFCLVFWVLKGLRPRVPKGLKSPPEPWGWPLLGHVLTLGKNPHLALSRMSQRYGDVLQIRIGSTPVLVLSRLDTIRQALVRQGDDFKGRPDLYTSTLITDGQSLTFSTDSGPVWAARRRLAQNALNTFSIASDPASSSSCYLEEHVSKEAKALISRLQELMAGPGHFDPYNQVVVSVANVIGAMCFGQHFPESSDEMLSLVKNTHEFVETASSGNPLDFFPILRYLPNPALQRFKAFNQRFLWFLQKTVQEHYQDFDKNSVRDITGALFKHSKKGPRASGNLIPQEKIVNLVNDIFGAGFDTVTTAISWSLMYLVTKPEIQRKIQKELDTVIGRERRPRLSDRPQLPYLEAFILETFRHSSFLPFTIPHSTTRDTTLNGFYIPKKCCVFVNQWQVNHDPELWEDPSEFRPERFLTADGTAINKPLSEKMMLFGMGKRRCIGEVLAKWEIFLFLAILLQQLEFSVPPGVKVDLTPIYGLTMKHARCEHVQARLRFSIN
# Sequence of Cytochrome P450 2C19 (Homo sapiens) (P33261 whole entry, looked up): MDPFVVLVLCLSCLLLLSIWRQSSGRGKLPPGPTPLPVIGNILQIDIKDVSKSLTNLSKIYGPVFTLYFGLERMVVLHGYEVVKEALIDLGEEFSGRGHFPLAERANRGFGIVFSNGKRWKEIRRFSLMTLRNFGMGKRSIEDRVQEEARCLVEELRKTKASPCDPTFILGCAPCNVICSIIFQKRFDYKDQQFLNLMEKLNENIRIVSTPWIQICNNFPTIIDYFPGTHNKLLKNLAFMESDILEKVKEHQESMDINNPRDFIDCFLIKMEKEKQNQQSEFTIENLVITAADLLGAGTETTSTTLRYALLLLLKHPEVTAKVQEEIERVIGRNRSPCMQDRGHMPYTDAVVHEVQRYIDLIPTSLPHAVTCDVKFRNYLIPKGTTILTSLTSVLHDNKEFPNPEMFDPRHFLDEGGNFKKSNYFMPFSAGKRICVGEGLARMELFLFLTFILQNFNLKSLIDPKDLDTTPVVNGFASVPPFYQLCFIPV
# Sequence of Cytochrome P450 2C9 (Homo sapiens) (P11712 whole entry, looked up): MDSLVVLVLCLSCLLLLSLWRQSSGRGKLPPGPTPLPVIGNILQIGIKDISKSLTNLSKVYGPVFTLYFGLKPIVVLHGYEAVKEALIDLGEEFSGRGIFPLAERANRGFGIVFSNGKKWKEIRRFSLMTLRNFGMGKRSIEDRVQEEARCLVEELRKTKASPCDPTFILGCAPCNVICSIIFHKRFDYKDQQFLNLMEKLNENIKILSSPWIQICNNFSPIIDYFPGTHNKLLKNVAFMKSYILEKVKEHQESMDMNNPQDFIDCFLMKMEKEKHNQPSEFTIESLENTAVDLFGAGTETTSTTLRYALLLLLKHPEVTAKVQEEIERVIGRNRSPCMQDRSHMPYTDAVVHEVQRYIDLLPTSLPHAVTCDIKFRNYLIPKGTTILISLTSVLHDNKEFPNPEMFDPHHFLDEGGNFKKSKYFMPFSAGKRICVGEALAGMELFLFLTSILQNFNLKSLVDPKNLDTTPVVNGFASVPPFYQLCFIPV
structure (smiles),measurement,setting,value
COCCNc1cc(-c2ccccc2CN(C)C)ncn1,Potency,[1],> 11.4 µM (inactive)
same,"activity change, negative = inhibition",[2],1.28% (inactive)
same,Potency,[3],inactive
same,"activity change, negative = inhibition",[4],-0.403% (inactive)
same,"activity, negative = inhibition",[5],13.5% (inactive)
same,Potency,[6],> 46 µM (inactive)
same,Potency,[7],> 46 µM (inactive)
same,outcome,[8],inactive
same,Potency,[9],inactive
same,"activity change, negative = inhibition",[10],49.4% [at 2.29 µM] (inactive)
same,outcome,[11],inactive
same,outcome,[12],inactive
same,"activity change, negative = inhibition",[13],4.45% (inactive)
same,max response,[13]; [20],21.8%
same,max response,[13]; [21],24.8%
same,Potency,[14],inactive
same,Potency,[15],inactive
COc1ccccc1-c1cncnc1Nc1ccc(F)cc1,Potency,[1],> 11.4 µM (inactive)
same,"activity change, negative = inhibition",[2],-12.4% (inactive)
same,Potency,[3],7.94 µM (active)
same,"activity change, negative = inhibition",[4],1.41% (inactive)
same,"activity, negative = inhibition",[5],4.34% (inactive)
same,Potency,[6],> 46 µM (inactive)
same,Potency,[7],> 46 µM (inactive)
same,outcome,[8],inactive
same,Potency,[9],inactive
same,Potency,[16],0.158 µM (active)
same,Potency,[17],inactive
same,outcome,[11],inactive
same,"activity change, negative = inhibition",[13],10.5% (inactive)
same,max response,[13]; [20],9.46%
same,max response,[13]; [21],20.1%
same,Potency,[14],inactive
same,Potency,[15],inactive
COc1ccccc1-c1cncnc1-n1ccnc1,Potency,[1],> 11.4 µM (inactive)
same,"activity change, negative = inhibition",[2],-7.86% (inactive)
same,Potency,[3],12.6 µM (active)
same,"activity change, negative = inhibition",[4],1.61% (inactive)
same,"activity, negative = inhibition",[5],10.2% (inactive)
same,Potency,[6],> 46 µM (inactive)
same,Potency,[7],> 46 µM (inactive)
same,outcome,[8],inactive
same,Potency,[9],inactive
same,Potency,[16],inactive
same,outcome,[11],inactive
same,outcome,[12],inactive
same,"activity change, negative = inhibition",[13],7.28% (inactive)
same,max response,[13]; [20],19.4%
same,max response,[13]; [21],28.5%
same,Potency,[14],inactive
same,Potency,[15],inactive
Cc1cnc(CNc2ccnc(-c3ccccc3Cl)n2)cn1,Potency,[1],> 11.4 µM (inactive)
same,"activity change, negative = inhibition",[2],-1.45% (inactive)
same,Potency,[3],12.6 µM (active)
same,"activity change, negative = inhibition",[4],-3.33% (inactive)
same,"activity, negative = inhibition",[5],7.09% (inactive)
same,Potency,[6],> 46 µM (inactive)
same,Potency,[7],> 46 µM (inactive)
same,outcome,[8],inactive
same,Potency,[9],inactive
same,Potency,[17],inactive
same,outcome,[11],inactive
same,outcome,[12],inactive
same,"activity change, negative = inhibition",[13],7.03% (inactive)
same,max response,[13]; [20],7.84%
same,max response,[13]; [21],16.2%
same,Potency,[14],inactive
same,Potency,[15],inactive
Cc1cnc(CNc2ncncc2-c2ccccc2C(F)(F)F)cn1,Potency,[1],> 11.4 µM (inactive)
same,"activity change, negative = inhibition",[2],-6.17% (inactive)
same,Potency,[3],inactive
same,"activity change, negative = inhibition",[4],2.1% (inactive)
same,"activity, negative = inhibition",[5],-1.72% (inactive)
same,Potency,[6],> 46 µM (inactive)
same,Potency,[7],> 46 µM (inactive)
same,outcome,[8],inactive
same,Potency,[9],inactive
same,Potency,[17],inactive
same,outcome,[11],inactive
same,outcome,[12],inactive
same,"activity change, negative = inhibition",[13],7.68% (inactive)
same,max response,[13]; [20],18.6%
same,max response,[13]; [21],28.1%
same,Potency,[14],inactive
same,Potency,[15],inactive
COc1cccc(-c2cncnc2Nc2ccc(F)cc2)c1,Potency,[1],> 11.4 µM (inactive)
same,"activity change, negative = inhibition",[2],-13.2% (inactive)
same,"activity change, negative = inhibition",[4],13.9% (inactive)
same,"activity, negative = inhibition",[5],-10.1% (inactive)
same,Potency,[6],> 46 µM (inactive)
same,Potency,[7],> 46 µM (inactive)
same,outcome,[8],inactive
same,Potency,[16],0.794 µM (active)
same,Potency,[17],inactive
same,Potency,[18],0.398 µM (active)
same,"activity change, negative = inhibition",[13],9.47% (inactive)
same,max response,[13]; [20],6.55%
same,max response,[13]; [21],18.7%
same,Potency,[19],inactive
same,Potency,[15],inactive
